Compounds with a hit are over-represented: about 2.7% of the library has one in this group of screens.
HIF-2a inh: HIF-2a reporter inhibitors, primary screen, luminescence, 786-0 RCC cells. 786-0 RCC cells HIF-2a reporter, luciferase luminescence, overnight. inhibition, % at 18.8 µM. hit rate 0.72% among 360,000. AID 624352, 2012;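 active = inhibition of the luminescence signal of 40% or more relative to plate controls, in a single-dose primary screen at 18.75 µM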
KKLEB cytotox: cytotoxicity in KKLEB CF airway cells, primary screen, cytotoxicity control for CF NF-kB inhibitor project, cell-based, uHTS, fluorescence assay plates; KKLEB CF airway cells viability, ATPlite luminescence, overnight; active compounds read low; cells stimulated with P. aeruginosa culture filtrate; activity change (cytotoxicity), % at 5 µM; hit rate 0.36% among 360,000; AID 602141, 2011;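 active = corrected activity change at or below -50% at 5 µM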
Shn3 3UTR inh: reduction of Shn3 3'UTR firefly luciferase signal, primary screen, Schnurri-3 inhibitor project, cell-based, Clone20 osteoblasts, set 2; Clone20 osteoblast Shn3 3'UTR firefly luciferase, 24 h; inhibition, % at 12.5 µM; hit rate 0.52% among 360,000; AID 588674, 2011;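 active = mean inhibition of at least 75% with every replicate also reaching 75%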;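 also: 0% = median of neutral control wells and 100% = pilot-screen positive control compound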
Peg3 prom inh: Peg3 promoter-driven luciferase inhibitors, primary screen, cell-based, HeLa, luciferase luminescence. HeLa PEG-Prom luciferase reporter, overnight. hit rate 1.7% among 360,000. AID 588405, 2011. inhibition, % at 20 µM;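 active = inhibition of at least 50% at 20 µM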
TRPM1 prom inh: inhibitors of MITF-dependent TRPM1 promoter reporter, primary screen, cell-based, SK-MEL-5, single point, luciferase; SK-MEL-5 TRPM1 promoter luciferase, 24 h; inhibition, % at 12.5 µM; AID 488899, 2010; hit rate 0.83% among 330,000;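 active = mean inhibition across replicates of 60% or more, whatever share of single replicates reaches that level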
CF NFkB block: inhibitors of PAF-induced NF-kB signaling, primary screen, cell-based, GFP fluorescence, uHTS | inhibition, % at 5 µM | hit rate 0.86% among 360,000 | AID 588850, 2011 | KKLEB NF-kB-GFP reporter, GFP fluorescence overnight;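 active = at least 50% inhibition at 5 µM, scaled per plate between neutral and stimulator controls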;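 also: PAF is a Pseudomonas aeruginosa culture filtrate used as stimulus; plate controls were PAF-stimulated DMSO wells for no effect and unstimulated DMSO wells for full effect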
Mdm2 MdmX conf: retested Mdm2-MdmX interaction blockers, confirmation, cell-based, luminescence, single concentration, set 2; shares compounds with HIF-2a inh; SaOS-2 split-luciferase Mdm2/MdmX complementation; inhibition, % at 8 µM; hit rate 99% among 740; AID 504601, 2011;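 active = mean inhibition of the luminescence signal across two replicates at or above 26 percent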
Target sequence (O15151 whole entry, looked up): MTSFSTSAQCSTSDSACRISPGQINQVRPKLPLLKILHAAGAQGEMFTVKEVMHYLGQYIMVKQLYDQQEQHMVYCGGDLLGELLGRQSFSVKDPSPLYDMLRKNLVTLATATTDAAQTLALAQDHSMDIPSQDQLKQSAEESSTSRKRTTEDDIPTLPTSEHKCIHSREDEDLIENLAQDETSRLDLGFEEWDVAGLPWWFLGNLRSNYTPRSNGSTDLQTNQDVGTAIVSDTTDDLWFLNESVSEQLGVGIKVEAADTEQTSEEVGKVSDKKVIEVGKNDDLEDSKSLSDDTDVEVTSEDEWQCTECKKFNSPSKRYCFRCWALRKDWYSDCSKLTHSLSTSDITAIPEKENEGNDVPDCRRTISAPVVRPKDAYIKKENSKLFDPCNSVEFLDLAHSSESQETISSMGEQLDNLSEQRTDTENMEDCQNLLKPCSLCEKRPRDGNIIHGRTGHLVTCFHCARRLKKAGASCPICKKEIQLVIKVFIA
Target sequence (Q00987 whole entry, looked up): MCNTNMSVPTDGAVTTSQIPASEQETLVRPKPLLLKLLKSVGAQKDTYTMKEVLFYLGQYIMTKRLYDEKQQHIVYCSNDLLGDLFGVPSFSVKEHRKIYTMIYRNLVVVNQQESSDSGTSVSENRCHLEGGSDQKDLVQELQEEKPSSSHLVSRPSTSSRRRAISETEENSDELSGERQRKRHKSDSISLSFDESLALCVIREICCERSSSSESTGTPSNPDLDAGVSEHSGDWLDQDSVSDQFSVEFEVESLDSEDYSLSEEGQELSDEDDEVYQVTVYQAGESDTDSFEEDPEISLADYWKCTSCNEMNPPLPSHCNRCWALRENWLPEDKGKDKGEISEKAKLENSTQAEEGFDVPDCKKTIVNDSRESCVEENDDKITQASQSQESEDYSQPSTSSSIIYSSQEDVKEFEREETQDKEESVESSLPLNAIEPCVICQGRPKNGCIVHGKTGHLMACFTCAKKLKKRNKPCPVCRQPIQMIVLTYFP
HIF-2a conf: HIF-2a reporter inhibitor retest, confirmation, luminescence, 786-0 RCC cells; shares compounds with HIF-2a inh; HIF-2a luciferase reporter luminescence, overnight; inhibition, % at 18.8 µM; hit rate 56% among 1,800; AID 651580, 2012;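 active = mean inhibition across four replicates of at least 40 percent at the single tested concentration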
HIF-1a cs: HIF-1a luciferase reporter signal reduction – MiaPaCa-2 cells, single concentration, counter-screen for HIF-2a inhibitor project, confirmation; MiaPaCa-2 HIF-1a luciferase reporter, desferoxamine, overnight; hit rate 72% among 1,800; shares compounds with HIF-2a inh; AID 651589, 2012; inhibition, % at 18.8 µM;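 active = mean inhibition of the reporter signal across four replicates at the single tested dose of 50% or more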
* marks the source's active call; other numbers are inactive results.

Screening COc1cc(/C=C(/C)[N+](=O)[O-])ccc1OCc1ccccc1Cl returned HIF-2a inh 94*, KKLEB cytotox -66*, Shn3 3UTR inh 96*, Peg3 prom inh 105*, TRPM1 prom inh 91*, CF NFkB block 85* and Mdm2 MdmX conf 103*.
Screening C=C(C)CSc1nnc([C@@H](N)Cc2c[nH]c3ccccc23)o1 returned HIF-2a inh 3, KKLEB cytotox 0, Shn3 3UTR inh -7, Peg3 prom inh 5, TRPM1 prom inh 3 and CF NFkB block -4.
Screening CCOP(=O)(OCC)C(NC(=O)c1ccccc1)=C(Cl)Cl returned HIF-2a inh 15, KKLEB cytotox -1, Shn3 3UTR inh 2, Peg3 prom inh 9, TRPM1 prom inh -2 and CF NFkB block 5.
Nc1cc(Cl)c2nonc2c1[N+](=O)[O-] was read as HIF-2a inh 94*, KKLEB cytotox -76*, Shn3 3UTR inh 95*, Peg3 prom inh 107*, TRPM1 prom inh 93*, CF NFkB block 76*, HIF-2a conf 97* and HIF-1a cs 103*.
For CC1CCCCC1NC(=O)CNC(=S)N1CC2CC(C1)c1cccc(=O)n1C2 (centres undefined) the results were HIF-2a inh 5, KKLEB cytotox -8, Shn3 3UTR inh 22, Peg3 prom inh 3, TRPM1 prom inh 3 and CF NFkB block -5.
`CCOC(=O)[C@]12Cc3cc(Cl)ccc3[C@H]1N(CC(=O)OC)C(=O)c1ccccc12` gave HIF-2a inh 81*, HIF-2a conf 94* and HIF-1a cs 104*.
Screening O=C(O)C1CC2(Cl)C(Cl)=C(Cl)C1(Cl)C2(Cl)Cl (centres undefined) returned HIF-2a inh 6, KKLEB cytotox 14, Shn3 3UTR inh 7, Peg3 prom inh 1, TRPM1 prom inh 15 and CF NFkB block -13.
`COC(=O)C1=C(C(=O)OC)C2OC1c1cc3ccccc3cc12` gave HIF-2a inh 86*, KKLEB cytotox -18, Shn3 3UTR inh 95*, Peg3 prom inh 95*, TRPM1 prom inh 112*, CF NFkB block 42, HIF-2a conf 84* and HIF-1a cs 59*.
`COc1cc(/C=C/[N+](=O)[O-])ccc1O` gave HIF-2a inh 70*, KKLEB cytotox 1, Shn3 3UTR inh 10, Peg3 prom inh 18, TRPM1 prom inh 57, CF NFkB block -33, HIF-2a conf 52* and HIF-1a cs 21.
Screening C[n+]1c(-c2ccccc2)cc(-c2ccc(O)cc2)cc1-c1ccccc1 returned HIF-2a inh 2, KKLEB cytotox -2, Shn3 3UTR inh 14, Peg3 prom inh 2, TRPM1 prom inh 4 and CF NFkB block 6.
Screening COc1ccc(CN2Cc3cnnn3-c3ccccc3C2C#N)cc1 (centres undefined) returned HIF-2a inh 90*, KKLEB cytotox -3, Shn3 3UTR inh -21, Peg3 prom inh 93*, TRPM1 prom inh 98*, CF NFkB block 7, HIF-2a conf 96* and HIF-1a cs 105*.
`CCOC(=O)[C@]12Cc3cc(OC)ccc3[C@H]1N(C(C)C)C(=O)c1cc(OC)ccc12` gave HIF-2a inh 52*, HIF-2a conf 90* and HIF-1a cs 96*.
For COC(=O)c1ccc(CN2CCSC2=N)cc1 the results were HIF-2a inh 16, KKLEB cytotox 2, Shn3 3UTR inh 3, Peg3 prom inh 14, TRPM1 prom inh -3 and CF NFkB block -19.
`CC[C@@]1(O)C(=O)OCc2c1cc1n(c2=O)Cc2cc3c(NC(=O)CN)cccc3nc2-1` gave HIF-2a inh 21, KKLEB cytotox -34, Shn3 3UTR inh 27, Peg3 prom inh -2, TRPM1 prom inh 42, CF NFkB block -5 and Mdm2 MdmX conf 97*.
`COC(=O)C12OCC34C(CC5C(C)=C(O)C(=O)CC5(C)C3C(O)C1O)OC(=O)C(OC(=O)/C=C(\C)C(C)C)C24` (centres undefined) gave HIF-2a inh 75*, KKLEB cytotox -52*, Shn3 3UTR inh 99*, Peg3 prom inh 103*, TRPM1 prom inh 85*, CF NFkB block 96*, HIF-2a conf 69* and HIF-1a cs 106*.
Screening CCCCCN1C(=O)c2cc(OC)ccc2[C@@]2(C(=O)OCC)Cc3cc(Cl)ccc3[C@@H]12 returned HIF-2a inh 80*, HIF-2a conf 97* and HIF-1a cs 105*.
NC(=S)c1cn(C2OC(CO)C(O)C2O)c2ncnc(N)c12 (centres undefined) was read as HIF-2a inh 52*, KKLEB cytotox -79*, Shn3 3UTR inh 97*, Peg3 prom inh 107*, TRPM1 prom inh 82*, CF NFkB block 90*, HIF-2a conf 32 and HIF-1a cs 105*.
